Experiment [1] concerns the target Calcium and integrin-binding protein 1 (Homo sapiens) (UniProt Q99828). In words: Primary qHTS for Identification of Calcium Integrin Binding Protein 1 (CIB1) Competitor (AID 1508620). Also: top concentration of the series differs between compounds. Put shortly: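 CIB1-GST (1 uM final) and compound incubated 15 min at room temperature before adding FITC-alphaIIb peptide tracer (100 nM final). Competition for binding read by fluorescence polarization (ex 480, em 540) after another 15 min at room temperature.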
A general note: qHTS replaces the single test concentration by a dilution series.

Experiment [2] is described as follows: Primary qHTS for small molecule stabilizers of the endoplasmic reticulum resident proteome: Secreted ER Calcium Modulated Protein (SERCaMP) assay (AID 1508630). In a few lines: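 GLuc-SERCaMP-expressing SH-SY5Y cells, pretreated 16 h with compound, are challenged with thapsigargin to empty ER calcium stores; after 4 h, coelenterazine is added directly to the medium and luminescence is imaged.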

Experiment [3] addresses Protein phosphatase 1D (Homo sapiens) (UniProt O15297). The experiment is described as follows: RapidFire Mass Spectrometry qHTS Assay for Modulators of WT P53-Induced Phosphatase 1 (WIP1) (AID 1347424).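 Also: amount of dephosphorylated VEPPL-S-QETFS peptide product formed by WIP1; series mostly up to about 63 µM.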 In a few lines: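 10 nM WIP1 + cpd, 1 h RT; + 2 uM VEPPL-pS-QETFS, 5 min RT; stop 0.5% formic acid; labelled product standard 1 uM; RapidFire MS. Buffer 50 mM Tris pH 7.5, 30 mM MgCl2, 1 mM TCEP.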

For experiment [4] the target is unchanged. The experiment is described as follows: Rhodamine-PBP qHTS Assay for Modulators of WT P53-Induced Phosphatase 1 (WIP1) (AID 1347425). In a few lines:
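The read-out is the change in Rhodamine-PBP fluorescence (f1 - f0, ex 525/em 598 nm) as Pi is released, read each minute for 11 min. Final reaction: 5 nM WIP1, 10 uM phosphopeptide VEPPL-pS-QETFS, 10 uM Rh-PBP, 50 mM Tris-HCl pH 7.5, 30 mM MgCl2. Compound was preincubated with enzyme for 1 hour at room temperature.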

Experiment [5] is described as follows: Primary qHTS for inhibitors of La Crosse Virus (LACV) - induced cell death in SH-SY5Y cells (AID 1508616).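 Also: top concentration of the series differs between compounds; higher means more rescue of cells from virus-induced death.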 Put shortly:
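Luminescent ATP readout (ATPLite 1step, 5 min room temperature) measured rescue from LACV-induced death after 6 days of infection at 0.01 MOI; normalized to infected DMSO wells and uninfected DMSO wells.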

Experiment [6] can be described thus: A High-Content qHTS Against Drug Library for the Identification of Small Molecules that Inhibit DYT1 Early Onset Primary Dystonia-Associated Cell Pathology (AID 1645839; calls by dose curve; also: series mostly up to about 46 µM). In a few lines: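 In this high-content image screen, delE TorsinA mislocalization in inducible Flp-In 293 cells is scored as %pathology, with cell count serving as the counterscreen. Compound exposure lasts 48 h under tetracycline induction in reduced-serum medium.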

Experiment [7] concerns the target Cytochrome P450 2D6 (Homo sapiens) (UniProt P10635). The experiment is described as follows: Cytochrome P450 family 2 subfamily D member 6 (CYP2D6) small molecule antagonists: luciferase biochemical (cell-free) qHTS assay (AID 1645840; active = well fitted curve in the direction sought with a large enough effect in the repeat runs; an effect the other way counts as inactive or inconclusive; also: nearly all actives have a fitted effect of over 55% in size; also: potency is read from the fitted curve at half-maximal effect; as to activity change, negative = inhibition: series mostly up to about 57 µM). In a few lines: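 P450-Glo luminescent screen: recombinant CYP2D6 enzyme–proluciferin substrate mix preincubated with compound 10 min at room temperature, then NADPH regeneration added for 1 h at room temperature. Detection reagent added for 20 min; luciferin light read as relative luminescence units.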

Experiment [8] can be described thus: Primary qHTS for inhibitors of nuclear receptor binding SET domain protein 2 (NSD2) in an isogenic RCH-ACV NSD2 p.E1099K mutant (9B) (AID 1645876). Also: nearly all actives have a fitted effect of over 70% in size. Also: potency is read from the fitted curve at half-maximal effect.
Experiment [9] is described as follows: Validation qHTS assay for inhibitors of Activation Induced Cytidine Deaminase (AID): UDG Counterscreen signal (AID 1347427). Put shortly:
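Counterscreen read of UDG activity (2 U/mL, 4/3x) in the FRET deamination format with AID (1 uM, 4/3x), DJC20/DJC23 substrates (250 nM, 4x), 4 h at room temperature. NaOH stop, fluorescence at 560 ex/665 em.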

In experiment [10] the target is Single-stranded DNA cytosine deaminase (Homo sapiens) (UniProt Q9GZX7). In words: Validation qHTS assay for inhibitors of Activation Induced Cytidine Deaminase (AID): AID signal (AID 1347429). In a few lines:
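AID and UDG were combined and compounds added at final up to 114 uM, then DJC20/DJC23 FRET substrate was added for 4 hr at room temperature. NaOH was then added for 30 min before fluorescence was read at 540/590 nm.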

For experiment [11], the target named is Calcium and integrin-binding protein 1 (Homo sapiens) (UniProt Q99828). In words: Confirmatory qHTS for Identification of Calcium Integrin Binding Protein 1 (CIB1) Competitor (AID 1508617). Also: nearly all actives have a fitted effect of over 65% in size. Put shortly: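 Compounds at up to 114 uM final met 1 uM GST-tagged CIB1 for 15 min at room temperature (HEPES pH 7.4, 5 mM CaCl2). FITC-labelled alphaIIb peptide, 100 nM, added; polarization read after 15 min more.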
Calcium and integrin-binding protein 1 (Homo sapiens), sequence (Q99828 whole entry, looked up): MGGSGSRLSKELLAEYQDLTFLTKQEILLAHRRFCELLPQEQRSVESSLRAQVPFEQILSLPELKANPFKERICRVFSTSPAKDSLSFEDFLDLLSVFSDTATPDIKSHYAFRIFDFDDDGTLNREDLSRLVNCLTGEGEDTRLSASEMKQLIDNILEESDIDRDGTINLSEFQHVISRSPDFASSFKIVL

Experiment [12] is described as follows: qHTS to identify inhibitors of the type 1 interferon - major histocompatibility complex class I in skeletal muscle: primary screen against the NCATS Mechanism Interrogation Plate v5.0 (MIPE) Libary (AID 1347411). Also: nearly all actives have a fitted effect of over 65% in size. In a few lines: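 Immortalized human C25cl48 myoblasts with HiBit knocked into endogenous HLA-B*08:01 were stimulated with 4.0 ng/ml IFN-beta and exposed to compounds (11-point 1:3 titration, top 46 uM final) for 24 hrs at 37 C; HiBiT lytic luminescence measured.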

Experiment [13] in a line: Primary qHTS for inhibitors of nuclear receptor binding SET domain protein 2 (NSD2) in an RCH-ACV wild type WT cells (2C) (AID 1645877). Also: nearly all actives have a fitted effect of over 70% in size. Also: potency is read from the fitted curve at half-maximal effect.
In experiment [14] the target is Cytochrome P450 2C9 (Homo sapiens) (UniProt P11712). In words: Cytochrome P450 family 2 subfamily C member 9 (CYP2C9) small molecule antagonists: luciferase biochemical (cell-free) qHTS assay (AID 1645842; active = well fitted curve in the direction sought with a large enough effect in the repeat runs; an effect the other way counts as inactive or inconclusive; also: potency is read from the fitted curve at half-maximal effect; nearly all actives have a fitted effect of over 55% in size). Put shortly:
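Luminescence, after 20 min with luciferin detection reagent, reflected CYP2C9 turnover during a 1 h NADPH-driven reaction at 37C. Enzyme-substrate mix contained 0.4% bovine serum albumin and was preincubated with compound 10 min at room temperature.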

Molecules are shown by their SMILES. Unmarked numbers belong to inactive results. Results filed as inconclusive are left out. A call without a number means that no potency is given here. Activity calls are given as the source filed them. Unless noted, calls follow the shape of the dose curve; as a rule, active = well fitted curve in the direction sought with a large enough effect; inconclusive = small, poorly fitted or top-dose-only effect, or another doubt; inactive = no such curve, though single readings can be large; an effect the other way counts as inactive or inconclusive.

Cytochrome P450 2D6 (Homo sapiens), sequence (P10635 whole entry, looked up): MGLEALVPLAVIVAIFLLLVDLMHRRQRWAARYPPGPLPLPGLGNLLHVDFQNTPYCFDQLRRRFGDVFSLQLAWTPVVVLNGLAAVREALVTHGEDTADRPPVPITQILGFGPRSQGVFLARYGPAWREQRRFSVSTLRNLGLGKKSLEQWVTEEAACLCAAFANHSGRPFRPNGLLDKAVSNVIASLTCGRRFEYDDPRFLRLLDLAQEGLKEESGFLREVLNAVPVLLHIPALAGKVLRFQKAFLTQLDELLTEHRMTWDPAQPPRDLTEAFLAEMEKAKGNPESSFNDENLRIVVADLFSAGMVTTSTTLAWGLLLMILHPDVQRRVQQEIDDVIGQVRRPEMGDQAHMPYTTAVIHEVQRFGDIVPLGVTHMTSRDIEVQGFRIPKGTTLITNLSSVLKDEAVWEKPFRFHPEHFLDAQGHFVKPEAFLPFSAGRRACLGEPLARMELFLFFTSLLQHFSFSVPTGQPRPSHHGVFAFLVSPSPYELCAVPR
Protein phosphatase 1D (Homo sapiens), sequence (O15297 whole entry, looked up): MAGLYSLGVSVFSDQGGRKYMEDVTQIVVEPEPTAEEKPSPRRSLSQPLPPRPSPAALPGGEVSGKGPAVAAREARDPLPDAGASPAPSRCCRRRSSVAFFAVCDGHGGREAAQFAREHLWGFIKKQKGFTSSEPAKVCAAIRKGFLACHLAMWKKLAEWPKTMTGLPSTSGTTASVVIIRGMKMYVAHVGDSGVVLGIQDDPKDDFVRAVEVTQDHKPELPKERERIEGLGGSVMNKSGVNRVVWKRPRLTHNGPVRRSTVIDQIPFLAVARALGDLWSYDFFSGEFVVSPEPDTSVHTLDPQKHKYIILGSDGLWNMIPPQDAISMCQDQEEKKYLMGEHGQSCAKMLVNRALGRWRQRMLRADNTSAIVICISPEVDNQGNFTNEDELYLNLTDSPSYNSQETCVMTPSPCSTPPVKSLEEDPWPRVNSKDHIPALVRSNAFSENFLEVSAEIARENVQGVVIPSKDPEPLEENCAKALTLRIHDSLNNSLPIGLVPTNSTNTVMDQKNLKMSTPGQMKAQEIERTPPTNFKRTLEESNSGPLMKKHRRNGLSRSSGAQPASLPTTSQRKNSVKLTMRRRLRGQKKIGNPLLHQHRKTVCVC
Single-stranded DNA cytosine deaminase (Homo sapiens), sequence (Q9GZX7 whole entry, looked up): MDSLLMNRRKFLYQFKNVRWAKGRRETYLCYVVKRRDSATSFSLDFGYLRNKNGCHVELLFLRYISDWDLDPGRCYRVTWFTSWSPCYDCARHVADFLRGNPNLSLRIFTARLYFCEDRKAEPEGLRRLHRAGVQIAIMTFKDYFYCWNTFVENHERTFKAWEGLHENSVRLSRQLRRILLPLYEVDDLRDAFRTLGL
Cytochrome P450 2C9 (Homo sapiens), sequence (P11712 whole entry, looked up): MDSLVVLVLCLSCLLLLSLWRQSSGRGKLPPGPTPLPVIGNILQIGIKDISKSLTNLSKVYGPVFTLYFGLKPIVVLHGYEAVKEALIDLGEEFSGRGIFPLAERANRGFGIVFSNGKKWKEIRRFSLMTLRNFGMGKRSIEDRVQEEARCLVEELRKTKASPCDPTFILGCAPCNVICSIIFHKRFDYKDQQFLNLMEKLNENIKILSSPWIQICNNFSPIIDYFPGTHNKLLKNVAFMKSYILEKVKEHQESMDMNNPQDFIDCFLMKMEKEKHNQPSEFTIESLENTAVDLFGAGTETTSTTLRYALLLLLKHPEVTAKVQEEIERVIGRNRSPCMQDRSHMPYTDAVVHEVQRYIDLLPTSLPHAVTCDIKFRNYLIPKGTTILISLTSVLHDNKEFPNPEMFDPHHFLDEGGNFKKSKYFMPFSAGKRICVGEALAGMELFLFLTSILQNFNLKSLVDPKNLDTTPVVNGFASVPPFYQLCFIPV

Turning to `CC[C@H]1OC(=O)[C@H](C)[C@@H](O[C@H]2C[C@@](C)(OC)[C@@H](O)[C@H](C)O2)[C@H](C)[C@@H](O[C@@H]2O[C@@H](C)C[C@H](N(C)C)[C@@H]2O)[C@](C)(O)C[C@@H](C)C(=O)[C@H](C)[C@@H](O)[C@]1(C)O`, the Potency entry in experiment [1] was “inactive”.

As to `OCc1ccccc1O[C@@H]1O[C@H](CO)[C@H](O)[C@H](O)[C@H]1O`, the Potency entry in experiment [1] is “inactive”. In addition, the outcome in experiment [2] was inactive.

For the compound `CC1(C)O[C@@H]2C[C@H]3[C@@H]4CCC5=CC(=O)C=C[C@]5(C)[C@@H]4[C@@H](O)C[C@]3(C)[C@]2(C(=O)CO)O1`, the Potency entry in experiment [3], in experiment [1], in experiment [7] and in [8] was “inactive” in each case. In addition, the result in experiment [4], in experiment [5], in experiment [2] and in experiment [6] was inactive.

As to `C#C[C@]1(O)CC[C@@H]2[C@@H]3CCc4cc(O)ccc4[C@H]3CC[C@@]21C`, the Potency entry in experiment [1] is “inactive”. Besides, the outcome in [2] was inactive.

As for `COc1ccc2cc([S+]([O-])Cc3ncc(C)c(OC)c3C)nc2c1`, the call in experiment [9], in experiment [10] and in experiment [5] was inactive. The Potency entry in [1] was “inactive”.

Regarding `NC(=O)c1ncn([C@@H]2O[C@H](CO)[C@@H](O)[C@@H]2O)c1O`, the Potency result in experiment [11] and in experiment [1] was “inactive” throughout. Also, the result in [2] was inactive.

With `C[C@H]1COc2c(N3CCN(C)CC3)c(F)cc3c(=O)c(C(=O)O)cn1c23`, the Potency entry in [12] and in experiment [13] was “inactive” in each case. Further, the result in [2] was inactive.

Regarding `C[C@@H](NCc1cc2ccccc2[nH]1)c1cccc2ccccc12`, the Potency result in [11] is “inactive”. In experiment [2], the outcome was inactive. Moreover, the Potency was 0.0952 µM (active) in experiment [7], 10.7 µM (active) in [14], 16.6 µM (active) in experiment [8] and 14.8 µM (active) in experiment [13].

Consider `CCOC(=O)[C@H](CCc1ccccc1)N[C@@H](C)C(=O)N1[C@@H](C(=O)O)C[C@H]2CCC[C@@H]21`, for which the Potency entry in experiment [1] was “inactive”.

On to `O=C(C=CC#Cc1cccc(NS(=O)(=O)c2ccccc2)c1)NO`, for which the Potency result in experiment [1] is “inactive”. Moreover, the result in experiment [2] was inactive.

Take `Cc1onc(-c2ccccc2)c1C(=O)N[C@@H]1C(=O)N2[C@@H](C(=O)O)C(C)(C)S[C@@H]12`: in experiment [1], the Potency entry is “inactive”. Also, the outcome in [2] was inactive.

With `CC(=O)OCC(=O)[C@@]12N=C(C)O[C@H]1C[C@H]1[C@@H]3CCC4=CC(=O)C=C[C@]4(C)[C@@H]3[C@@H](O)C[C@@]12C`, the Potency result in experiment [1] was “inactive”. In experiment [2], the outcome was inactive.

Take `COc1cc(OC)cc(-c2ccc3ncc4ccc(=O)n(-c5ccc(N6CCNCC6)c(C(F)(F)F)c5)c4c3c2)c1`: in [1], the Potency entry was “inactive”. Moreover, in experiment [2], the result was inactive.

As for `CCN1CCN(C(=O)N[C@H](C(=O)N[C@@H]2C(=O)N3C(C(=O)O)=C(CSc4nnnn4C)CS[C@@H]23)c2ccc(O)cc2)C(=O)C1=O`, the activity change, negative = inhibition in [1] is -3.53% [at 12.4 µM]. The outcome in [2] was inactive.

In the case of `C=CC1=C(C(=O)O)N2C(=O)[C@@H](NC(=O)C(=NO)c3csc(N)n3)[C@H]2SC1`, the Potency result in experiment [1] was “inactive”. For the same compound, the outcome in experiment [2] was inactive.

As for `Nc1ncn([C@@H]2O[C@H](CO)[C@@H](O)[C@@H]2O)c(=O)n1`, in experiment [1], the Potency entry was “inactive”. In addition, the outcome in experiment [2] was inactive.

For the compound `CC(C)N(CC[C@H](c1ccccc1)c1cc(CO)ccc1O)C(C)C`, the Potency result in experiment [1] was “inactive”. In experiment [2], the result was inactive.

Regarding `CCc1cnn2c(NCc3ccc[n+]([O-])c3)cc(N3CCCC[C@@H]3CCO)nc12`, the Potency entry in experiment [1] was “inactive”. The result in experiment [2] was inactive.

With `C=CCNc1c(O)cc2c(O)c1C[C@@H](C)C[C@H](OC)[C@@H](O)[C@@H](C)C=C(C)[C@H](OC(N)=O)[C@@H](OC)C=CC=C(C)C(=O)N2`, the Potency entry in experiment [1] is “inactive”. Besides, the outcome in experiment [2] was inactive.

On to `CO[C@@H]1[C@@H](O)[C@H](O)[C@@H](n2c3c(Cl)cccc3c3c4c(c5c6cccc(Cl)c6[nH]c5c32)C(=O)NC4=O)O[C@@H]1CO`, for which the Potency entry in experiment [1] is “inactive”. In experiment [2], the result was inactive.

Take `CCOC(=O)N1CCN([N+]([O-])=NOc2ccc([N+](=O)[O-])cc2[N+](=O)[O-])CC1`: the Potency result in [1] is “inactive”. In addition, the outcome in experiment [2] was inactive.

Turning to `CCC(C=C[C@@H]1OC(=O)C=C[C@H]1C)=C[C@H](C)CC=CC(C)=C[C@@H](C)C(=O)[C@@H](C)[C@H](O)[C@@H](C)CC(C)=CC(=O)O`, the activity change, negative = inhibition in experiment [1] was 3.68% [at 2.24 µM]; in [2] it was 41.2% [at 1.51 µM].

With `CCOc1cc2ncc(C#N)c(Nc3ccc(OCc4ccccn4)c(Cl)c3)c2cc1NC(=O)C=CCN(C)C`, the Potency entry in experiment [1] is “inactive”. Further, the result in experiment [2] was inactive.

As to `COc1cc(N2CCC(C(N)=O)CC2)ccc1Nc1nc(N)c(Cl)c(Nc2ccccc2S(=O)(=O)C(C)C)n1`, in experiment [1], the Potency entry is “inactive”. For the same compound, in experiment [2], the result was inactive.

`COC1=C2C[C@@H](C)C[C@H](OC)[C@@H](O)[C@@H](C)C=C(C)[C@H](OC(N)=O)[C@@H](OC)C=CC=C(C)C(=O)NC(=CC1=O)C2=O`: the Potency result in experiment [1] was “inactive”. Also, in experiment [2], the result was inactive.

Take `CC(C)(O)Cn1c(NC(=O)c2ccc(-c3cn[nH]c3)s2)nc2cc(CN3CCOCC3)ccc21`: the Potency entry in experiment [1] is “inactive”. Also, the result in experiment [2] was inactive.

On to `C=C1C(=O)O[C@H]2[C@@H]1CCC(C)=CCC[C@@]1(C)O[C@@H]21`, for which the Potency entry in [1] was “inactive”. The outcome in experiment [2] was inactive.

`O=C(O)C[C@H](O)C[C@H](O)C=Cc1c(C2CC2)nc2ccccc2c1-c1ccc(F)cc1`: the Potency result in [1] is “inactive”. Moreover, the outcome in experiment [2] was inactive.

Turning to `O=C(C=CC=Cc1ccc2c(c1)OCO2)N1CCCCC1`, the Potency entry in experiment [1] is “inactive”. The outcome in experiment [2] was inactive.

With `CNC(=O)c1ccc(Nc2cc(Nc3ccccc3S(=O)(=O)C(C)C)c3cc[nH]c3n2)nc1`, the Potency entry in experiment [1] was “inactive”. Moreover, the outcome in experiment [2] was inactive.

For `CC(=O)C1=C(O)C=C2Oc3c(C(C)=O)c(O)c(C)c(O)c3C2(C)C1=O` (centres undefined), the Potency entry in experiment [1] is “inactive”. In experiment [2], the result was inactive.

The values are drawn from PubChem BioAssay (NCATS).
